The text below walks through data of PubChem BioAssay (Tox21).

Records with an inconclusive call do not appear. Calls of active or inactive are those of the source. Calls follow the shape of the dose curve; as a rule, active = well fitted cell-killing curve with a large enough effect in the repeat runs; inconclusive = weak or mixed curves, or effect the other way; inactive = flat fitted curve, though single readings scatter.
% is scaled to controls: 0 for no effect and ±100 for the full control effect.

The experiment in a line: cAMP Responsive Elements (CRE) small molecule antagonists, cell-based qHTS assay: qHTS cell viability counter screen (AID 2060913). Also: nearly all actives have a fitted effect of over 40% in size. To be noted: CRE-bla HEK293T viability, CellTiter-Glo luminescence, 5 h; series mostly up to 92.4 µM; viability change, negative = cytotoxic: at the top concentration. The procedure, abridged:
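HEK293T CRE-bla, 2,000 cells/well, 18 h preincubation; cpd in DMSO + NKH477 0.25 uM final, 3 h 37 C/5% CO2; LiveBLAzer 2 h RT, then CellTiter-Glo 30 min RT, luminescence.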
Consider `O=C(O)c1ccc2cc(C(=O)O)ccc2c1`, for which the “viability change, negative = cytotoxic” value is 7.45% (inactive).

With `O=C(O)c1ccc(O)c(O)c1`, the “viability change, negative = cytotoxic” value is -0.76% (inactive).

`CC(=O)Oc1cccc2c1C(=O)c1c(OC(C)=O)cc(C(=O)O)cc1C2=O`: the “viability change, negative = cytotoxic” value is -4.37% [at 42.5 µM] (inactive).

Consider `CN(C)C(=O)Oc1cccc([N+](C)(C)C)c1`, for which the “viability change, negative = cytotoxic” value was -0.631% [at 42.5 µM] (inactive).

Consider `NC(N)=NC(=O)c1nc(Cl)c(N)nc1N`, for which the Potency result was “inactive”.

In the case of `C1CCC2(CCCCO2)OC1`, the “viability change, negative = cytotoxic” value is -1.5% (inactive).

On to `Oc1ccc2c(c1)OC[C@@H](N1CCC(O)(c3ccc(F)cc3)CC1)[C@H]2O`, for which the “viability change, negative = cytotoxic” value is 6.9% [at 42.5 µM] (inactive).

Take `CCCCCCCCCCCCCCCC(=O)NCCO`: the “viability change, negative = cytotoxic” value was -3.42% [at 42.5 µM] (inactive).

As to `CC1(C)CC(=O)CC(C)(C)N1`, the “viability change, negative = cytotoxic” value was -5.86% (inactive).

Take `CC(C)C(C)C`: the “viability change, negative = cytotoxic” value was 0.192% (inactive).

Turning to `O=C(Cl)c1c(Cl)c(Cl)c(C(=O)Cl)c(Cl)c1Cl`, the Potency result is “inactive”.

As to `Clc1nnc(Cl)c2ccccc12`, the “viability change, negative = cytotoxic” value was 0.492% (inactive).

`CCCCCCCCCCCCCC(=O)O`: the Potency result was “inactive”.

With `C#CC(O)CCCCC` (stereo unspecified), the “viability change, negative = cytotoxic” value was -13.3% (inactive).

Take `CCCCCCCCCCCCCCC(=O)O`: the “viability change, negative = cytotoxic” value is 0.0737% (inactive).

Turning to `Nc1ccc2cc(S(=O)(=O)O)ccc2c1`, the “viability change, negative = cytotoxic” value was -1.7% (inactive).

Consider `COc1ccc(CCN(C)CCCC(C#N)(c2ccc(OC)c(OC)c2)C(C)C)cc1OC` (stereo unspecified), for which the Potency entry is “inactive”.

As to `CC(C)Nc1ccc(NC(C)C)c2c1C(=O)c1ccccc1C2=O`, the “viability change, negative = cytotoxic” value was -0.25% [at 42.5 µM] (inactive).

With `CN(C)CCCCCCN(C)C`, the “viability change, negative = cytotoxic” value is 2.87% (inactive).

Consider `Nc1ccc2c(c1)C(=O)c1ccccc1C2=O`, for which the Potency result is “inactive”.

`CC(C)CCCCOC(=O)c1ccccc1C(=O)OCCCCC(C)C`: the “viability change, negative = cytotoxic” value was -0.351% (inactive).

`C=CCCCCCCC=C`: the “viability change, negative = cytotoxic” value is 1.16% (inactive).

As to `O=S(=O)(O)CCN1CCN(CCO)CC1`, the “viability change, negative = cytotoxic” value is 5.35% (inactive).

As for `NC(=S)Nc1cccc2ccccc12`, the viability change, negative = cytotoxic is 19.4% [at 8.39 µM] (inactive).

For the compound `CC12CCC(CC1)C(C)(C)O2`, the Potency result is “inactive”.

Consider `COc1ccc(C(=O)N2CCN(CC(=O)N3CCOCC3)CC2)cc1`, for which the “viability change, negative = cytotoxic” value is 4.01% [at 42.5 µM] (inactive).
